In PubChem BioAssay (NCI):
“And” between values parts separate entries of the source, which are not always exact repeats. Equal entries are not always repeated. Compounds without any hit were thinned out: in the full panel of roughly 83,000, 20% have a hit.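 Each cell line was grown in a 96-well plate and treated with one concentration of compound for 48 hours. Values below 10 were considered active.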 The source made the active and inactive calls.

test system: MDA-MB-468 breast; test: NCI-60 one-dose screen, 48 h (100 = growth as untreated, 0 = no growth, -100 = all killed); conditions: 10 µM unless noted

Structure (SMILES)	growth
O=C(Cn1nnc2ccccc21)N/N=C/c1c[nH]c2ccccc12	34.5% (inactive)
O=C(O)c1ccccc1Cc1ccc(F)c2ccccc12	110% (inactive) and 102% (inactive)
COC(=O)c1ccc2oc(NC(=O)c3ccc(N4CCOCC4)c([N+](=O)[O-])c3)nc2c1	113% (inactive)
O=C(CSc1nnc(-c2ccc3nc(-c4ccc(Cl)cc4)[nH]c3c2)o1)Nc1ccc(C(=O)/C=C/c2ccc(Cl)cc2)cc1	100% (inactive)
CC(=O)Nc1c(C)cc(C)cc1C	108% (inactive)
Cc1nc2sc(C(=O)Nc3cccc(Br)c3)c(N)c2cc1C(O)c1ccccc1 (stereo unspecified)	11.9% (inactive)
O=C(Nc1nc2ccc([N+](=O)[O-])cc2s1)Nc1ccccc1Cl	58.5% (inactive)
CNC(=O)Nc1ccc(-c2nc(N3CCOCC3)nc3c2cnn3C2CCOCC2)cc1	-34.4% (active)
O=C(O)COc1ccc(OCC(=O)O)cc1	2.23% (active)
COc1ccc2c(c1)CC[C@H](O)/C2=C/c1cc(OC)c(OC)c(OC)c1	17.6% (inactive)
OCC(O)COc1ccc(Cl)cc1Cl (stereo unspecified)	111% (inactive)
CC(=O)Nc1ccc(C=Nc2ccc3ccccc3c2)cc1	107% (inactive)
COc1ccc(-c2cc(-c3cc4ccccc4oc3=O)n(-c3ccccc3)n2)cc1	87.3% (inactive)
COC(=O)[C@H]1Cc2c([nH]c3ccccc23)[C@@H](c2cccs2)N1	101% (inactive)
C=CCN1C(=O)[C@]2(SC1=S)[C@H](c1cccc(Cl)c1)CN(C)[C@]21C(=O)NC2C=CC(Cl)=C[C@H]21 (stereo partly specified)	27% (inactive)
Cc1ccc(S(=O)(=O)Oc2ccc([N+](=O)[O-])cc2[N+](=O)[O-])cc1	107% (inactive)
CNC(=O)c1c(NC(=O)c2cccc(C(F)(F)F)c2)sc2c1CCC(=O)C2	-28% (active)
C[C@@H]1O[C@@H](O[C@H]2[C@@H](OC(=O)[C@]34CCC(C)(C)C[C@H]3C3=CC[C@@H]5[C@@]6(C)C[C@H](O)[C@H](O[C@@H]7O[C@H](CO)[C@@H](O)[C@H](O)[C@H]7O)[C@@](C)(CO)[C@@H]6CC[C@@]5(C)[C@]3(C)C[C@H]4O)OC[C@@H](O)[C@@H]2O)[C@H](O)[C@H](O[C@@H]2OC[C@@H](O)[C@H](O[C@@H]3OC[C@](O)(CO)[C@H]3O[C@@H]3OC[C@@H](O)[C@H](O)[C@H]3O)[C@H]2O)[C@H]1O[C@@H]1OC[C@](O)(CO)[C@H]1O	-24.2% (active)

Structure (SMILES)	growth
CC(C)n1c(NCCc2ccc(O)c(O)c2)nc2c1c(=O)n(C)c(=O)n2C	73.8% (inactive)
N/C(=N\C(N)=N\c1nc2ccccc2s1)c1cnccn1	-24.8% (active)
COc1cccc(/C=C2\SC(=Nc3ccc(NC(C)=O)cc3)NC2=O)c1OC	109% (inactive)
Cc1cc2nc(C(Cl)Cl)nc(-c3cccs3)n2n1	-52% (active)
Cc1ccc(-c2cc3nc(C(Cl)Cl)nc(-c4ccc(S(=O)(=O)N(C)C)cc4)n3n2)cc1	82% (inactive)
COc1ccc(S(=O)(=O)NCCCNc2nccc(-c3c(-c4cccc(N)c4)nc4sccn34)n2)cc1	78.7% (inactive)
NS(=O)(=O)c1ccc(CCn2c(SCC(=O)N/N=C/c3ccccc3O)nc3ccccc3c2=O)cc1	59.1% (inactive)
CCC(C)(C)C1CCC(O)CC1 (stereo unspecified)	104% (inactive)
COc1ccc(/C=C(\C#N)n2nnc3cc(Cl)ccc32)cc1	18.5% (inactive)
CCCCCCCC/C=C\CCCCCCCCOc1ccc(CC(=O)NCC[N+]2(C)CCCC2)cc1	33.5% (inactive)
COc1cc(C(=O)c2cc3c(cc2C)OCO3)cc(OC)c1OC	27.6% (inactive)
CCCCCCN1CSC(=S)N(CCCCCC)C1	89% (inactive)
CN(C)CCS(=O)(=O)Nc1cc(-c2ccc3ncnc(Nc4ccc(F)c(Cl)c4)c3c2)cnc1Cl	-53% (active)
COc1ccc(-c2nc3ccccn3c2/C=C/C(=O)c2cc(OC)c(OC)c(OC)c2)cc1OC	8.94% (active)
O=C1OCC2=C1C(c1cccc(Br)c1)c1cc3c(cc1N2CCO)OCCO3 (stereo unspecified)	24.7% (inactive)
Cc1ccc(/C=C(\C#N)n2nc3cccc(F)c3n2)cc1	85.2% (inactive)
O=C(Nc1cccc2ccccc12)NC1CC1	96% (inactive)
O=C1/C(=C\c2cccn2C(=O)c2ccccc2)c2ccccc2N1c1c(Cl)cccc1Cl	46.8% (inactive)
